From PubChem BioAssay (Tox21)
Activity calls are given as the source filed them. The call rests on the fitted dose curve; in most records, active means well fitted curve in the direction sought with a large enough effect in the repeat runs; inconclusive means weak or mixed curves; inactive means flat fitted curve, though single readings scatter.

assay: qHTS assay to test for compound auto fluorescence at 535 nm (green) in HepG2 cells (AID 720675); conditions: green autofluorescence 485/535 nm, 1 h; series mostly up to 91.3 µM
Excerpt: National Center for Advancing Translational Sciences [NCATS]
NIH Chemical Genomics Center [NCGC]
U.S. Environmental Protection Agency [EPA]
National Institutes of Environmental Health Sciences [NIEHS]
National Toxicology Program [NTP]
U.S. Food and Drug Administration [FDA]
Compound auto fluorescence often interferes with screening of the compound library against various biological targets and signaling pathways. Some of these compounds may have fluorophoric properties. Such properties may interfere with the assay outputs resulting in false positives and/or negatives. To decrease such complications and ensure the compound activities are relevant in terms of biological response, the Tox21 10K compound library was screened for auto fluorescence.
From the fluorophores used as reporter signals in our screening assays, the auto fluorescence equivalencies of compounds against three fluorophores have been evaluated: Triamterene, Fluorescein and Rose Bengal sodium for blue, green and red fluorescence, respectively. The fluorescence intensities were measured using Excitation/Emission wavelengths at 405/460nm, 485/535nm and 540/590nm for blue, green and red labels, respectively. This assay includes the green fluorescence data.
Tox21 Assay Protocol Summary:
2,000 HepG2 cells in 5 uL of culture medium (MEM containing 10% FBS) per well were dispensed into black wall/clear bottom 1536-well plates using a Multidrop Combi Dispenser (ThermoFisher Scientific, Waltham, MA). The assay plates were incubated overnight at 37 C to allow cell attachment to the well bottom, followed by the transfer of 23 nL compound or DMSO vehicle by a pintool work station (Kalypsys , San Diego, CA). After the assay plates were incubated for 1 hr at 37 C and 5% CO2, fluorescence intensities in the assay plates were measured by an Envision (PerkinElmer, Shelton, CT) plate reader using three labels for measuring blue, green and red fluorescence at […] 460, 535 and 590 nm respectively.
On the % scale 0 is the no-effect control and ±100 the full control effect.

| Compound | outcome | fluorescence, % of fluorescein control |
| --- | --- | --- |
| CC(C)CCC(=O)CCC(C)C | inactive | – |
| CCCCCCCC[Si](OCC)(OCC)OCC | inactive | – |
| O=c1[nH]c(=O)c2[nH]c(=O)[nH]c2[nH]1 | inactive | – |
| O=C(c1ccc2c(c1)C(=O)OC2=O)c1ccc2c(c1)C(=O)OC2=O | inactive | – |
| CCNC(=O)/C=C/c1cccc(Br)c1 | inactive | – |
| Nc1ccnc(=O)[nH]1 | inactive | – |
| CCc1nccnc1C | inactive | – |
| CCCCCCCCCCC | inactive | – |
| CCCCOC(=O)[C@@H](C)Oc1ccc(Oc2ccc(C(F)(F)F)cn2)cc1 | inactive | – |
| N#CCCOCCOCCC#N | inactive | – |
| CCCCCCCCCCCCC | inactive | – |
| Cc1oc(=O)oc1CN1CCN(c2cc3c(cc2F)c(=O)c(C(=O)O)c2n3C(C)S2)CC1 (stereo not given) | inactive | – |
| COC(/C=C(\C)CCC=C(C)C)OC | inactive | – |
| Nc1c(NC/C=C\COc2cc(CN3CCCCC3)ccn2)c(=O)c1=O | inactive | – |
| CC(=O)OC(C(=O)c1ccccc1)c1ccccc1 (stereo not given) | inactive | – |
| CN[C@@H]1[C@@H](O)[C@@H](O[C@@H]2[C@H](O)[C@H](O[C@H]3OC(CN)=CC[C@H]3N)[C@@H](N)C[C@H]2N)OCC1(C)O (stereo not given in full) | inactive | – |
| CC(C)CCCC(C)CC=O (stereo not given) | inactive | – |
| C=CCOCC(CO)(COCC=C)COCC=C | inactive | – |
| Cc1ccccc1C(=O)N1CC/C(=N\OS(=O)(=O)O)c2ccc(Cl)cc21 | inactive | – |
| CC(=O)OC(C)(C)Cc1ccccc1 | inactive | – |

| Compound | outcome | fluorescence, % of fluorescein control |
| --- | --- | --- |
| CC(C)COC(=O)/C=C/c1ccccc1 | inactive | – |
| CNC(=O)NC | inactive | – |
| CC(C)(c1ccc(Oc2ccc3c(c2)C(=O)OC3=O)cc1)c1ccc(Oc2ccc3c(c2)C(=O)OC3=O)cc1 | inactive | – |
| CCC(C)N (stereo not given) | inactive | – |
| CCCCC[Si](OCC)(OCC)OCC | inactive | – |
| C[C@H](CCC(=O)O)[C@H]1CC[C@H]2[C@@H]3[C@H](O)C[C@@H]4C[C@H](O)CC[C@]4(C)[C@H]3C[C@H](O)[C@]12C | inactive | – |
| O=C(O)CCNC(=O)c1ccccc1 | inactive | – |
| Cc1cc(C)cc([N+](=O)[O-])c1 | inactive | – |
| O=C1NC2NC(=O)NC2N1 (stereo not given) | inactive | – |
| CC(C)(CO)[C@@H](O)C(=O)NCCCO | inactive | – |
| CCCC(C)CC (stereo not given) | inactive | – |
| NCCc1ccn[nH]1 | – | 0.0074% [at 18.6 µM] (inactive) |
| NS(=O)(=O)c1cc2c(cc1Cl)NC(C(Cl)Cl)NS2(=O)=O (stereo not given) | – | 0.136% [at 18.6 µM] (inactive) |
| CC(CC(=O)O)CC(C)(C)C (stereo not given) | inactive | – |
| CNC(=O)C(c1ccccc1)c1ccccc1 | inactive | – |
| CCOC(=O)CC(CC(=O)OCC)(OC(C)=O)C(=O)OCC | inactive | – |
| F[Si-2](F)(F)(F)(F)F | inactive | – |
| O=CN1CCOCC1 | inactive | – |
| COc1ccc(OC)c(NC(=O)CC(C)=O)c1 | inactive | – |
| CN(C1CCCCC1)S(=O)(=O)c1ccccc1N | inactive | – |
